Bioassay records deposited in PubChem by National Center for Advancing Translational Sciences (NCATS).
HCMV inh: human cytomegalovirus inhibition; HFF cells, HCMV-luciferase reporter, 72 h; stronger effect = lower value; activity change, negative = inhibition, % at 57.5 µM; hit rate 4.5% among 410,000; in the data active = activity change below about -60%; inconclusive = no clear call, values can overlap the other calls; inactive = above about -39%
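Steps: HFFs plated, 16 h 37C; compounds added; HCMV-luciferase added to MOI 1 PFU/cell; 72 h 37C; OneGlo reagent, 5 min room temperature; luminescence read, normalized to controls.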
Pf growth 96h: inhibits malaria parasite growth, 96 h. hit rate 6.9% among 320,000. P. falciparum luciferase reporter growth, 96 h. AID 504834. Potency, µM (top dose mostly 28.7 µM), inactives show top-dose activity change, negative = inhibition, most hits filed as inhibitors; note: potency is the fitted concentration of half-maximal effect
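Two parasite generations (96 h, 37 C, 5% CO2) of compound exposure in infected erythrocytes (0.05% parasitemia, 2% hematocrit). Luciferase-reporter P. falciparum; decreased luminescence indicates inhibited growth, aimed at apicoplast-acting delayed death.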
Pf growth 48h: P. falciparum growth inhibition at 48 hours (one generation) | P. falciparum luciferase growth in erythrocytes, 48 h | Potency, µM (series often up to 28.7 µM), without a hit: top-dose activity change, negative = inhibition, hits mostly inhibitors | hit rate 5.9% among 310,000 | AID 504832; note: potency is the fitted concentration of half-maximal effect
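A one-generation exposure of luciferase-tagged malaria parasites in RPMI 1640/Albumax erythrocyte culture, 37 C and 5% CO2. Inhibition is inferred from decreased luminescence after adding detection reagent.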
FBPA Giardia inh: blocks Giardia fructose-bisphosphate aldolase activity; Potency, µM (top dose mostly 59.6 µM), for the others: top-dose activity, negative = inhibition, usual class: inhibitors; hit rate 0.71% among 290,000; A8B2U2; purified Giardia FBPA; note: potency is the fitted concentration of half-maximal effect; nearly all actives have a fitted effect of over 55% in size
Target sequence (A8B2U2 whole entry, looked up): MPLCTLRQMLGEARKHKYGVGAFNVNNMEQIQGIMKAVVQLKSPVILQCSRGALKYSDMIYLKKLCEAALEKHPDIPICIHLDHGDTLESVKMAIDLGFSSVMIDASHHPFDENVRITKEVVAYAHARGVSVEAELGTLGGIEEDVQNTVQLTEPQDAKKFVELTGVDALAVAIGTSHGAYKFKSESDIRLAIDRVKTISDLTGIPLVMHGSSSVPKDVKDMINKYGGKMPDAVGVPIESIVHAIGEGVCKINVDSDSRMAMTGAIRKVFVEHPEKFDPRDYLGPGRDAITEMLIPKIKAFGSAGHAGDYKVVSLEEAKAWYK
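Giardia FBPA (40 nM reagent) was preincubated 10 min at RT with compound (up to 57.5 uM final), then substrate plus GAPDH/TPI/NAD/arsenate coupling system with diaphorase/resazurin was added; resorufin fluorescence (525/598 nm) was read after 20 min.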
Sm TGR block: inhibitors of Schistosoma mansoni thioredoxin glutathione reductase; hit rate 3% among 360,000; Q962Y6; purified TGR, DTNB reduction, TNB absorbance 405 nm; Potency, µM (top dose mostly 114 µM), without a hit: at the highest dose activity change, negative = inhibition, hits mostly inhibitors; note: potency is the fitted concentration of half-maximal effect; nearly all actives have a fitted effect of over 60% in size
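TGR 20 nM + NADPH 100 uM (dispensed conc.), cpd preinc 15 min RT; start with NADPH (500 uM addition) then DTNB (15 mM addition). Kinetic TNB absorbance, 405 nm filter. Four-parameter Hill fit across titration.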
The depositor's hits bear a star; ? = inconclusive; / = no result given; [ ] = dose if it differs, or a comment. Hits are enriched below; roughly 14% of the tested compounds scored in any of these assays. Unless noted, calls come from the whole dose curve; as a rule, active = well fitted curve in the direction sought with a large enough effect; inconclusive = small, poorly fitted or top-dose-only effect, or another doubt; inactive = no such curve, though single readings can be large; an effect the other way counts as inactive or inconclusive. % is set by controls: 0 for no effect and ±100 for the full control effect.

SMILES | HCMV inh | Pf growth 96h | Pf growth 48h | FBPA Giardia inh | Sm TGR block
Cc1ccccc1C(=O)Nc1cc2c(cc1N1CCOCC1)n(C)c(=O)n2C | 37.8 | / | / | / | 0.9%
CCOC(=O)CN1C(C(=O)c2ccccc2)=C(OC(=O)c2ccccc2)c2ccccc2S1(=O)=O | 7.1 | / | / | / | -3.4%
Cc1oc2c(CN3CCCCC3C)c(O)ccc2c(=O)c1-c1ccc(Br)cc1 (stereo not drawn) | 3.7 | 13.1µM* | 13.1µM* | 2.1% | 2.1%
Cc1cc2cc(CCNC(=O)c3ccc(S(=O)(=O)N4CCOCC4)cc3)c(=O)[nH]c2cc1C | / | 8.28µM* | ? | -0.9% | -1.4%
COc1ccc(-c2c(C)nn3c(N)c(C#N)cnc23)cc1OC | 19.3 | 0.329µM* | 0.415µM* | 3.0% | 14.8%
Cc1onc(-c2ccccc2Cl)c1C(=O)Nc1ccc(Br)cc1 | -7.1 | ? | ? | 7.6% | -2.1%
O=C1/C(=C\c2ccc(O)c(O)c2)SC(=S)N1Cc1ccccc1 | ? | 32.5% | 13.1µM* | ? | -27.2%
COc1cccc(OC)c1C(=O)OCC(=O)N(c1ccccc1)C1CCCCC1 | -2.3 | ? | ? | / | -6.5%
N#C/C(=C\c1c(Oc2ccccc2F)nc2ccccn2c1=O)C(=O)NC1CCS(=O)(=O)C1 (stereo not drawn) | 126.7 | 9.28µM* | ? | 7.3% | 1.0%
COc1ccc(C(C(=O)NC2CCCCC2)N(C(=O)CCl)c2cccc(Cl)c2)cc1 (stereo not drawn) | -99.0* | ? | ? | 0.1% | -17.7%
O=C(CN1CCN(S(=O)(=O)c2ccc(Br)cc2)CC1)Nc1ccc(F)cc1 | 61.1 | 18.9% | 4.15µM* | -12.8% | -31.5%
CC(C)(C)c1ccc(NC(=O)N2CCCN(c3ccc([N+](=O)[O-])cn3)CC2)cc1 | -73.0* | ? | 8.28µM* | -24.8% | 2.8%
COCCNC(=O)CSc1nc2cc3c(cc2c(=O)n1Cc1ccco1)OCO3 | -37.1 | 22.6% | 15.0% | -10.1% | 1.6%
O=C1C=C(Nc2cccnc2)c2ccccc2C1=O | 22.9 | / | / | / | /
COc1ccccc1C(CC(=O)Nc1nccs1)c1ccco1 (stereo not drawn) | 20.9 | 6.57µM* | 2.94µM* | -1.3% | 50.1µM*
Cc1ccc(-c2nc(CS(=O)CC(=O)NC3CCCCC3)c(C)o2)cc1 (stereo not drawn) | 15.6 | ? | -12.9% | / | 12.6µM*
CCOC(=O)CC1c2nc3ccccc3cc2CN1C(=O)OCC (stereo not drawn) | -23.4 | / | / | / | /
CC(Oc1ccc(F)cc1)C(=O)Nc1cc(S(=O)(=O)N2CCCCC2)ccc1N1CCN(C)CC1 (stereo not drawn) | 18.7 | / | / | / | /
O=C1/C(=C/c2ccccc2Cl)SC(=S)N1CCCC(=O)N(CCO)c1ccccc1 | -90.8* | -27.0% | ? | 4.0% | 11.6%
CCOc1ccc(C(=O)N2CCCCCC2)cc1 | 32.7 | 490.2% | ? | 0.5% | -2.0%
CC[C@@H]1C=C(C)C[C@H](C)C[C@H](OC)[C@H]2O[C@@](O)(C(=O)C(=O)N3CCCC[C@H]3C(=O)O[C@H](/C(C)=C/[C@@H]3CC[C@@H](O)[C@H](OC)C3)[C@H](C)[C@@H](O)CC1=O)[C@H](C)C[C@@H]2OC | / | 2.62µM* | 2.33µM* | 1.2% | -3.2%
c1ccc(-c2ccccc2OCCCN2CCOCC2)cc1 | -10.2 | 9.0% | 26.3% | 13.1% | /
CC1CCCCC1NC(=O)CN1C(=O)NC(Cc2ccccc2)(Cc2ccccc2)C1=O (stereo not drawn) | 0.3 | / | -8.1% | -0.2% | -8.8%
CCc1ccccc1NC(=O)C1=C(C)C(=O)OC12CCCCCC2 | 0.0 | / | / | / | 3.5%
Cc1ccc2nc(C)cc(NCCO)c2c1 | 45.1 | / | -14.9% | 2.1% | 2.5%
SMILES | HCMV inh | Pf growth 96h | Pf growth 48h | FBPA Giardia inh | Sm TGR block
O=C1C(c2ccc(F)cc2)N(CCc2ccccc2)C(=O)CN1C1CCCCC1 (stereo not drawn) | 0.4 | / | / | / | 6.1%
CN(C)c1cc(N/N=C\c2ccccc2)nc(N(C)C)n1 | 36.7 | -3.6% | ? | ? | -6.8%
CC(C)(C)NC(=O)C(c1ccc(F)cc1)N(C(=O)CCC(=O)Nc1ccccn1)C1CCCC1 (stereo not drawn) | -19.0 | -14.6% | ? | 9.8% | -13.7%
Cc1cc(C)cc(Oc2ccccc2CO)c1 | / | 10.4% | -5.7% | -0.6% | /
CCn1cc(C(=O)N(C)c2cc(C)ccc2OC)c2cc(OC)c(OC)cc2c1=O | / | 4.7% | / | -4.7% | -3.2%
COC(=O)[C@]1(Cc2ccccc2)N[C@H](c2ccc(-c3ccccc3)cc2)[C@@H]2C(=O)N(C)C(=O)[C@@H]21 | 8.1 | ? | ? | / | -30.8%
COc1ccc2ccccc2c1/C=N/NC(=O)c1cccc([N+](=O)[O-])c1 | -61.9* | 4.4% | -8.6% | 0.0% | 9.9%
COC(=O)c1c(NC(=O)c2ccco2)sc(C)c1C | 1.6 | / | 5.7% | 0.6% | 8.2%
NC(=O)C1CCN(C(=O)c2ccc3c(=O)n(Cc4ccco4)c(SCc4ccc([N+](=O)[O-])cc4)nc3c2)CC1 | 0.0 | ? | 11.7µM* | / | 4.0%
COC(CNC(=O)c1ccc2c(c1)ncn2-c1ccc(F)cc1F)OC | -27.2 | -5.9% | -17.2% | 9.9% | -8.7%
OCc1ccc2c(c1)c(-c1ccc3c(c1)OCCO3)c(-c1ccccc1)n2-c1ccccc1 | 6.6 | 4.65µM* | ? | / | -8.8%
C=CCS(=O)(=O)c1nc2ccccc2s1 | -97.2* | ? | ? | -1.7% | 14.1µM*
O=C(NCCCn1ccnc1)c1ccccc1Cl | 5.9 | 34.6% | -4.6% | -10.6% | -0.3%
Cc1sc(NC(=O)c2ccco2)c(C(c2cccnc2)N2CCCC2)c1C (stereo not drawn) | -62.0* | 10.4µM* | 11.7µM* | 0.4% | ?
COc1ccccc1C(c1nnnn1C1CCCC1)N1CCN2CCCC2C1 (stereo not drawn) | -11.3 | 101.5% | 13.1µM* | -1.7% | ?
COc1ccccc1CNC(=O)c1cc(-c2ccccc2C)n(CC2CC(c3cccc([N+](=O)[O-])c3)=NO2)n1 (stereo not drawn) | 0.0 | ? | 5.22µM* | / | -18.4%
O=C(CSc1ncnc2[nH]ncc12)Nc1nc(-c2ccc(F)c(F)c2)cs1 | -90.4* | 14.2% | -11.0% | -7.2% | -4.3%
Cc1ccc(/C=N/Nc2ccc(C(=O)O)cc2)s1 | -73.3* | 333.0% | 61.2% | -0.3% | 0.6%
Cc1ccc(-c2nc(C)c(CCNS(=O)(=O)c3ccc(F)c(C(F)(F)F)c3)s2)cc1 | -33.5 | / | / | / | -12.8%
O=C(Nc1ccc([N+](=O)[O-])cc1)N1CCCCCC1 | 12.3 | ? | -13.4% | 1.6% | -2.9%
CC(C)C(=O)NC(c1cccc([N+](=O)[O-])c1)c1ccc2cccnc2c1O (stereo not drawn) | -104.8* | 26.1% | 3.7µM* | ? | -28.4%
